# Bioassay records as filed in PubChem BioAssay.
# ANO1 block: mouse TMEM16A channel inhibition, primary screen; 310,000 tested, 1.2% active; AID 588511; Q8BHY3; normalized B-score (activity score, 25-100; higher = stronger inhibition) at 10 µM; HEK293 TMEM16A/YFP iodide influx fluorescence, ionomycin;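 active means ratio plate-corrected score three or more library SD toward inhibition, starting fluorescence score within five deviations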;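 further: score derived from kinetic fluorescence span divided by baseline fluorescence per well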
# PREPL inh: inhibitors of human prolyl oligopeptidase-like enzyme PREPL | 320,000 tested, 0.68% active | recombinant PREPL, fluorescence polarization activity-based probe | Q4J6C6 | inhibition, % at 5.96 µM
# PP1 counter: PP1-alpha (human) inhibition in PP5 counter-screen | P62136 | purified PP1alpha, OMFP fluorescence | inhibition, % at 6.7 µM | 320,000 tested, 0.9% active;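 active means inhibition above the mean inhibition of all tested compounds plus 3 SD, computed separately for each screening campaign, cut at about 15% in these data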
# TMEM16A act: activators or potentiators of mouse TMEM16A chloride channel; Q8BHY3; HEK293 TMEM16A/YFP-H148Q/I152L, iodide quench fluorescence; hits give low values; B-score at 10 µM; 340,000 tested, 0.3% active;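 active means fluorescence-ratio B-score plate-corrected deviation score at least 3 library SD below zero, with starting fluorescence score within 5 deviations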;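 further: channel opened by trigger with iodide after compound preincubation; score built on the fluorescence ratio of max minus min over baseline; more negative score means more quench and so TMEM16A activation or potentiation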
# DNA FID counter: fluorescent intercalator displacement, NS3 helicase counter-screen. DNA fluorescent intercalator displacement, fluorescence. inhibition, % at 7.9 µM. 290,000 tested, 0.17% active. AID 1845; in the data active means inhibition above about 37%;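 further: higher means more ethidium bromide displaced from hairpin DNA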
# PP5 inh: inhibitors of human protein phosphatase 5 (PP5) | P53041 | inhibition, % at 6.7 µM | 320,000 tested, 0.18% active | purified PP5c, OMFP substrate fluorescence | AID 1987;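 active means inhibition above the campaign's mean inhibition across all tested compounds plus 3 SD, cut at about 9.5% in these data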
# PREPL inh cf: confirmation of human PREPL enzyme inhibitors; recombinant PREPL, fluorescence polarization activity probe; shares compounds with PREPL inh; 2,000 tested, 67% active; AID 2803; inhibition, % at 5.96 µM
# A number is an active result; n = inactive; x = not tested or not shown. This is a sample that favours compounds with a hit; in the whole collection about 2.7% have one here. Unless noted, no stated cut-off is given here; in the data, active means inhibition above about 43%; inactive means the rest.
SMILES,ANO1 block,PREPL inh,PP1 counter,TMEM16A act,DNA FID counter,PP5 inh,PREPL inh cf
O=C1CN(C(=S)NC(=O)c2ccccc2[N+](=O)[O-])CCN1,n,n,n,n,n,n,x
Cc1ccc(N2CC(C(=O)Nc3nnc(SCC(N)=O)s3)CC2=O)cc1 (stereo not drawn),n,n,n,n,n,n,x
Cc1ccc(-n2nc(C(=O)NN)c(C)c(C#N)c2=O)cc1Cl,n,66,n,n,n,n,n
CCN(CC)S(=O)(=O)c1ccc(/C=C/C(=O)Nc2ccc(F)cc2F)cc1,n,n,n,n,n,n,x
CC(=O)Oc1cc2cccc(OC(C)=O)c(=O)c2c(OC(C)=O)c1OC(C)=O,n,63,n,n,n,n,n
CCC1C(=O)CC(c2ccco2)NC1c1ccco1 (stereo not drawn),n,n,n,n,n,n,x
O=C(CN1CCN(C(C(=O)Nc2cc(C(F)(F)F)ccc2Cl)c2ccccc2)CC1)NC1CC1 (stereo not drawn),x,x,x,n,x,x,x
O=C(O)c1ccc(CSc2nnc(-c3ccccc3Br)o2)cc1,n,n,n,n,n,n,x
COc1ccc(N2CCN(C(=O)c3ccc(Cn4c(=S)[nH]c5ccc(N6CCOCC6)cc5c4=O)cc3)CC2)cc1,n,45,n,n,n,n,45
N#CCC(=O)Nc1ncn(Cc2ccccc2Cl)n1,n,54,n,n,n,n,n
Cc1ccc(Nc2nc(Cl)nc3ncn(C)c23)c(C)c1,x,x,x,n,x,x,x
Cc1ccc(/C=N/NC(=O)c2ccncc2)cc1,n,n,n,n,n,n,x
CNc1oc(-c2ccccc2Cl)nc1P(=O)(c1ccccc1)c1ccccc1,n,44,n,n,n,n,55
Cc1ccc(C(=O)Nc2ccc(Br)cc2)cc1S(=O)(=O)Nc1ccccn1,n,43,n,n,n,n,n
O=c1cc(-c2ccc(O)c(O)c2)oc2cc(O[C@@H]3O[C@H](CO)[C@@H](O)[C@H](O)[C@H]3O)cc(O)c12,x,73,x,-16,x,x,60
COCCCn1c(SCCc2ccccc2)nc2cc(OC)c(OC)cc2c1=N,n,46,n,n,n,n,n
CC(C)NCC(O)Cn1c2c(c3ccccc31)CCc1c-2cnn1-c1ccccc1 (stereo not drawn),n,66,n,n,n,n,82
COc1ccc(CCC(=O)NCCCNC(=O)CCc2ccc(OC)cc2)cc1,n,n,n,n,n,n,x
Cc1nn(-c2ccccc2)c(C)c1NC(=O)COC(=O)c1ccc(Cl)c(S(N)(=O)=O)c1,n,n,n,n,x,n,x
Cc1cc(NCc2ccccn2)n2ncc(-c3ccc(Cl)cc3)c2n1,n,49,n,n,n,n,n
c1ccc(N2CCN(c3nc(NCc4ccco4)c4ccccc4n3)CC2)cc1,n,56,n,n,40,n,56
CS(=O)(=O)N(Cc1ccco1)Cc1ccccc1Cl,n,n,n,n,n,n,x
O=c1[nH]cc(S(=O)(=O)N2CCN(c3cccc(Cl)c3)CC2)c(=O)[nH]1,n,n,n,n,x,n,x
Cc1ccc(-c2nc(CSCC(=O)N3CCN(C(=O)c4ccco4)CC3)c(C)o2)cc1,n,n,n,n,n,n,x
CCOC(=O)C1CCCN(C(=O)C2c3ccccc3Oc3ccccc32)C1 (stereo not drawn),n,65,n,n,n,n,n
S=c1[nH]nc(-c2ccccn2)n1/N=C/c1ccc(Cl)c(Cl)c1,n,n,n,n,n,n,x
O=C(NCc1ccco1)c1ccc(F)c(S(=O)(=O)N2CCCCC2)c1,n,61,n,n,n,n,n
Cc1cc(=O)[nH]c(NN=Cc2c(Cl)cccc2Cl)n1,x,x,x,n,x,x,x
CCn1c(SCC(=O)N2CCc3ccccc3C2)nc2sc(C)c(C)c2c1=O,n,44,n,n,n,n,n
O=C1NC(Cc2c[nH]c3ccccc23)C(=O)N1Cc1ccc(CN2C(=O)NC(Cc3c[nH]c4ccccc34)C2=O)cc1 (stereo not drawn),n,76,n,n,n,n,57
